Laboratory results as given in PubChem BioAssay (EPA / NIEHS).
Records with an inconclusive call do not appear. Activity calls are given as the source filed them. Rule for the calls, unless noted: active = hit-call score of the fitted dose curve at least 0.9, where 1 is the maximum; inactive = score below 0.9.

Columns and labels:
[1] = TOX21_p53_BLA_p2_viability: Viability Assessment in the Tox21 HCT-116 p53 Agonism Beta-lactamase Assay, Phase 2 (AID 2283591; active = hit-call score of the fitted dose curve at least 0.9, where 1 is the maximum;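 note: actives lower the ATP signal meaning cytotoxicity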)
Procedure, shortened: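 Cytotoxicity readout: CellTiter-Glo ATP luminescence, 30 min at room temperature, after the beta-lactamase read. Cells were HCT116 exposed 16 h at 37C to compounds pin-transferred at 217-fold dilution from DMSO stocks.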

[2] = target: Cellular tumor antigen p53 (Homo sapiens) (UniProt P04637); assay: TOX21_p53_BLA_p2_ratio: Tox21 HCT-116 p53 Agonism Beta-lactamase Assay, Ratio, Phase 2 (AID 2283592; active = hit-call score of the fitted dose curve at least 0.9, where 1 is the maximum)
Procedure, shortened: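 Readout: blue/green (460/530 nm) FRET emission ratio after 2 h CCF4-AM loading at room temperature, excitation 405 nm. HCT116 p53 bla cells, 16 h compound exposure at 37C, 5% CO2; agonist direction fitted against DMSO baseline.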

[3] = TOX21_p53_BLA_p3_viability: Viability Assessment in the Tox21 HCT-116 p53 Agonism Beta-lactamase Assay, Phase 3 (AID 2283593; active = hit-call score of the fitted dose curve at least 0.9, where 1 is the maximum;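 note: cells exposed to compound for 16 h before reading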)
Procedure, shortened: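 Cellular ATP was quantified by CellTiter-Glo luminescence, read after 30 min at room temperature. Beforehand, HCT116 cells (4000/well) received compound 5 h post-seeding, 217-fold diluted from DMSO, then incubated 16 h at 37C.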

[4] = target: Cellular tumor antigen p53 (Homo sapiens) (UniProt P04637); assay: TOX21_p53_BLA_p3_ratio: Tox21 HCT-116 p53 Agonism Beta-lactamase Assay, Ratio, Phase 3 (AID 2283596; active = hit-call score of the fitted dose curve at least 0.9, where 1 is the maximum)
Procedure, shortened: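 Cells were seeded at 4000/well, rested 5 h at 37C, then dosed with DMSO compound solutions (217-fold dilution) for 16 h. CCF4-AM substrate was loaded for 2 h at room temperature, and the 460/530 nm emission ratio was fitted for gain of signal versus DMSO.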

[5] = TOX21_p53_BLA_p4_viability: Viability Assessment in the Tox21 HCT-116 p53 Agonism Beta-lactamase Assay, Phase 4 (AID 2283597; active = hit-call score of the fitted dose curve at least 0.9, where 1 is the maximum;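 note: hits lower the luminescence signal meaning cytotoxicity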)
Procedure, shortened: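 ATP content by CellTiter-Glo luminescence, 30 min RT, read after the beta-lactamase ratio step. Cells: HCT116, 4000/well, compound added after 5 h, exposure 16 h at 37C. Signal loss = reduced viability.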

[6] = target: Cellular tumor antigen p53 (Homo sapiens) (UniProt P04637); assay: TOX21_p53_BLA_p5_ratio: Tox21 HCT-116 p53 Agonism Beta-lactamase Assay, Ratio, Phase 5 (AID 2283599; active = hit-call score of the fitted dose curve at least 0.9, where 1 is the maximum)
Procedure, shortened: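 Beta-lactamase reporter ratio (blue 460 nm over green 530 nm, 405 nm excitation) after 2 h CCF4-AM loading, in HCT-116 cells exposed 16 h at 37 C to compounds pinned at 217-fold dilution. Increases relative to DMSO baseline scored.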

[7] = target: Cellular tumor antigen p53 (Homo sapiens) (UniProt P04637); assay: TOX21_p53_BLA_p4_ratio: Tox21 HCT-116 p53 Agonism Beta-lactamase Assay, Ratio, Phase 4 (AID 2283601; active = hit-call score of the fitted dose curve at least 0.9, where 1 is the maximum)
Procedure, shortened: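 Signal is the blue/green (460nm/530nm) ratio of cleaved versus uncleaved CCF4-AM substrate, read after 2 h substrate loading. Cells were HCT116 carrying the p53-responsive beta-lactamase reporter, dosed 16 h at 37C, 5% CO2; CellTiter-Glo measured in parallel.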

[8] = CCTE_Shafer_MEA_acute_firing_rate_mean: CCTE's Neural Acute Assay for Mean Firing Rate, Shafer Lab (AID 2284009);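 note: analyzed for loss of signal so actives lower firing rate relative to DMSO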
Procedure, shortened: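 Primary rat cortical neurons on 16-electrode MEA wells were exposed on DIV 13 or 15 to compound (0.03-40 uM). Spike counts per recording time, averaged over electrodes, were compared between 40-min baseline and 40-min post-exposure recordings as percent change.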

[9] = CCTE_Shafer_MEA_acute_burst_number: CCTE's Neural Acute Assay for Single-Electrode Bursts, Shafer Lab (AID 2284013)
Procedure, shortened: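 Primary rat cortical neurons on 16-electrode MEA wells, DIV 13 or 15, exposed to compound (0.03-40 uM; ≥3 wells); 40-min recordings at 37 C before and after treatment. Burst count expressed as percent change from baseline, DMSO as negative control.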

[10] = CCTE_Shafer_MEA_acute_per_burst_spike_number_mean: CCTE's Neural Acute Assay for Average Number of Spikes Per Burst, Shafer Lab (AID 2284015);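 note: hits are decreases in mean spikes per burst versus baseline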
Procedure, shortened: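 Primary rat cortical neurons on 48-well MEA plates, treated on DIV 13 or 15 at 0.03-40 uM. Spontaneous activity recorded 40 min before and 40 min after compound at 37 C; percent change in mean spikes per single-electrode burst per well, fitted in the loss direction versus DMSO.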

[11] = CCTE_Shafer_MEA_acute_interburst_interval_mean: CCTE's Neural Acute Assay for Mean Interburst Interval, Shafer Lab (AID 2284016);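 note: percent change of mean interburst interval versus each well's own pre-dose baseline; curves fitted for decrease in interburst interval relative to DMSO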
Procedure, shortened: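 Primary rat cortical neurons on 16-electrode MEA wells were recorded 40 min at baseline on DIV 13 or 15, then 40 min after compound (0.03-40 uM), at 37 C. Value is percent change in mean interburst interval per well, DMSO as negative control.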

[12] = CCTE_Shafer_MEA_acute_burst_percentage_mean: CCTE's Neural Acute Assay for Percentage of Spikes in a Burst, Shafer Lab (AID 2284017)
Procedure, shortened: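 Primary rat cortical neurons on 16-electrode MEA wells; 40 min baseline recorded at DIV 13 or 15, then 40 min after compound (0.03-40 uM) at 37 C. Well-mean fraction of spikes in single-electrode bursts; percent change from baseline, DMSO as negative control.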

[13] = CCTE_Shafer_MEA_acute_burst_percentage_std: CCTE's Neural Acute Assay for Standard Deviation of Burst Percentage, Shafer Lab (AID 2284018);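 note: fitted in the negative direction so actives lower burst percentage SD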
Procedure, shortened: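 Value is percent change from baseline in the across-electrode SD of spikes-in-bursts percentage, wells with >/= 10 active electrodes. Acute 40-min exposure to 0.03-40 uM on DIV 13 or 15 rat cortical cultures, recorded at 37 C after 40-min baseline.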

[14] = CCTE_Shafer_MEA_acute_per_network_burst_spike_number_mean: CCTE's Neural Acute Assay for Average Number of Spikes in a Network Burst, Shafer Lab (AID 2284019)
Procedure, shortened: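 Percent change from baseline in mean spikes per network burst, spikes detected at 8x rms noise. Each compound at 0.03-40 uM in at least three wells of rat cortical cultures, recorded 40 min before and 40 min during exposure.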

[15] = CCTE_Shafer_MEA_acute_per_network_burst_spike_number_std: CCTE's Neural Acute Assay for Standard Deviation of Number of Spikes in a Network Burst, Shafer Lab (AID 2284020);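 note: fitted for decrease in spike-number SD versus DMSO so actives lower it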
Procedure, shortened: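 Endpoint: percent change from 40 min baseline in standard deviation of spikes per network burst, after 40 min compound exposure (0.03-40 uM, 37 C). Cortical rat neurons on MEA at DIV 13 or 15; spikes detected at 8x rms noise, 300-5000 Hz band-pass.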

[16] = CCTE_Shafer_MEA_acute_per_network_burst_electrodes_number_mean: CCTE's Neural Acute Assay for Mean Number of Electrodes in a Network Burst, Shafer Lab (AID 2284021);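 note: curves fitted for decreases only so hits reduce electrodes per burst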
Procedure, shortened: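 Readout: % change in mean electrodes active per network burst, post- vs pre-treatment, each well. Spikes detected at 8x rms noise after 300-5000 Hz band-pass; rat cortical cultures, DIV 13/15, compounds 0.03-40 uM, DMSO baseline.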

[17] = CCTE_Shafer_MEA_acute_network_burst_percentage: CCTE's Neural Acute Assay for Percentage of Network Bursts, Shafer Lab (AID 2284022);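 note: curves fitted for loss so actives lower network burst percentage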
Procedure, shortened: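 Rat cortical cultures, DIV 13/15; 20 min equilibration, 40 min baseline, compound 0.03-40 uM, 40 min recording, 37 C. Spikes: 300-5000 Hz band-pass, threshold 8x rms noise. Readout: % change in network-burst spike fraction; loss direction vs DMSO.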

[18] = CCTE_Shafer_MEA_acute_cross_correlation_area: CCTE's Neural Acute Assay for Area of Cross Correlation, Shafer Lab (AID 2284024);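 note: area under pooled inter-electrode spike cross-correlation near zero lag as percent change from own baseline; curves fitted for loss of cross-correlation area so actives lower synchrony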
Procedure, shortened: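 Rat cortical cultures, DIV 13/15, MEA; spikes detected at 8x rms noise (300-5000 Hz band-pass). Compound 0.03-40 uM, ≥3 wells each. Readout: % change in pooled inter-electrode cross-correlation area vs own baseline; DMSO negative control.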

[19] = CCTE_Shafer_MEA_dev_firing_rate_mean: CCTE's Neural Network Formation Assay for Mean Firing Rate, Shafer Lab (AID 2284031)
Procedure, shortened: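 Read-out: spike count/recording length, averaged over active electrodes, then AUC across days 5, 7, 9, 12. Rat cortical cultures on MEA; continuous 12-day exposure, media and treatment renewed DIV 5, 9; DMSO baseline.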

[20] = CCTE_Shafer_MEA_dev_per_burst_spike_percent: CCTE's Neural Network Formation Assay for Percent of Spikes in a Burst, Shafer Lab (AID 2284032)
Procedure, shortened: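 Value is trapezoidal AUC over recordings on days 5, 7, 9 and 12 of the well-mean fraction of spikes falling in single-electrode bursts; rat cortical cultures exposed continuously from plating, treatment renewed DIV 5 and 9, fitted downward against DMSO.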

[21] = CCTE_Shafer_MEA_dev_active_electrodes_number: CCTE's Neural Network Formation Assay for Number of Active Electrodes, Shafer Lab (AID 2284040; active = hit-call score of the fitted dose curve at least 0.9, where 1 is the maximum)
Procedure, shortened: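 Developing rat cortical networks on MEAs, exposed DIV 0–12. Value is the AUC of active-electrode counts (≥5 spikes/min) from days 5, 7, 9, 12, relative to DMSO.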

[22] = CCTE_Shafer_MEA_dev_burst_rate: CCTE's Neural Network Formation Assay for Burst Rate, Shafer Lab (AID 2284042)
Procedure, shortened: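 Rat primary cortical cultures on PEI/laminin MEA; compound from plating, re-dosed at DIV 5, 9 media change. Single-electrode bursts/recording length, well mean of active electrodes; AUC over DIV 5–12 recordings; loss-of-signal vs DMSO.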

[23] = CCTE_Shafer_MEA_dev_bursting_electrodes_number: CCTE's Neural Network Formation Assay for Number of Bursting Electrodes, Shafer Lab (AID 2284043; active = hit-call score of the fitted dose curve at least 0.9, where 1 is the maximum)
Procedure, shortened: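 Number of electrodes reaching ≥1 burst every 2 min was recorded at DIV 5, 7, 9 and 12 and collapsed as trapezoidal area under the curve. Cultures were rat cortical neurons on MEA plates, dosed continuously from plating with medium and treatment refreshed on DIV 5 and 9.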

[24] = CCTE_Shafer_MEA_dev_per_burst_interspike_interval: CCTE's Neural Network Formation Assay for Burst Interspike Interval, Shafer Lab (AID 2284044)
Procedure, shortened: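 Readout is the average time between spikes inside single-electrode bursts, taken as a well mean across bursting electrodes. Cortical neurons from rat developed networks on MEA plates under continuous 12-day exposure; recordings on days 5, 7, 9 and 12 were integrated by trapezoidal AUC.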

[25] = CCTE_Shafer_MEA_dev_burst_duration_mean: CCTE's Neural Network Formation Assay for Mean Burst Duration, Shafer Lab (AID 2284045)
Procedure, shortened: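 Mean single-electrode burst duration (first to last spike), averaged over bursting electrodes per well, then integrated as area-under-curve across recordings at days 5, 7, 9 and 12. Rat cortical cultures on MEAs, compound present from plating, refreshed at feeds.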

[26] = CCTE_Shafer_MEA_dev_interburst_interval_mean: CCTE's Neural Network Formation Assay for Mean Interburst Interval, Shafer Lab (AID 2284046);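 note: well-mean interburst interval of bursting electrodes as AUC over four recording days; curve fitted for decrease in interburst interval relative to DMSO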
Procedure, shortened: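 Rat cortical neurons, 1.5 x 10^5 cells/well, 48-well MEA; compound from day 0 through DIV 12, media and treatment renewed DIV 5/9. Recordings DIV 5, 7, 9, 12; well-mean interburst interval → trapezoidal AUC, loss direction vs DMSO.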

[27] = CCTE_Shafer_MEA_dev_inter_network_spike_interval_mean: CCTE's Neural Network Formation Assay for Mean Inter-network Spike Interval, Shafer Lab (AID 2284047)
Procedure, shortened: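 Primary rat cortical neurons on PEI-coated 48-well MEAs (16 electrodes/well) were exposed from plating day 0 to DIV 12, with dosing renewed at DIV 5 and 9. Recordings at DIV 5, 7, 9, 12 were collapsed by trapezoidal AUC, loss-of-signal fit vs DMSO.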

[28] = CCTE_Shafer_MEA_dev_network_spike_number: CCTE's Neural Network Formation Assay for Number of Network Spikes, Shafer Lab (AID 2284048)
Procedure, shortened: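 Number of network spikes (coordinated firing across electrodes) recorded on days 5, 7, 9 and 12 and summarised as area under the curve. Rat cortical cultures on MEA, continuous compound exposure with full medium/treatment exchange at DIV 5 and 9.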

[29] = CCTE_Shafer_MEA_dev_spike_duration_mean: CCTE's Neural Network Formation Assay for Mean Spike Duration, Shafer Lab (AID 2284051);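 note: mean network spike duration pooled as area under curve over DIV 5 to 12 recordings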
Procedure, shortened: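 Rat cortical primary cultures, 48-well MEA (16 electrodes/well); compound from plating, renewed DIV 5, 9. Network spike duration (AxIS adaptive detector) recorded DIV 5/7/9/12, combined as trapezoidal AUC; loss direction vs DMSO.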

[30] = CCTE_Shafer_MEA_dev_network_spike_duration_std: CCTE's Neural Network Formation Assay for Standard Deviation of Network Spike Duration, Shafer Lab (AID 2284052);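 note: hits are decreases in network spike duration SD versus DMSO vehicle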
Procedure, shortened: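 Rat cortical cultures, 1.5 x 10^5 cells/well, exposed continuously from plating to DIV 12 with media/compound renewal at DIV 5, 9. Spontaneous activity recorded DIV 5/7/9/12, AxIS adaptive spike detector; AUC across days; negative direction vs DMSO.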

[31] = CCTE_Shafer_MEA_dev_per_network_spike_spike_number_mean: CCTE's Neural Network Formation Assay for Mean Number of Spikes in a Network Spike, Shafer Lab (AID 2284053)
Procedure, shortened: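 Rat cortical primary cultures on 48-well MEA; compound from day 0, re-dosed with full media change DIV 5, 9. Recorded DIV 5, 7, 9, 12; spikes in 0.05 s window at network-spike peak ÷ total network spikes; AUC; loss vs DMSO.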

Measured: outcome

Cellular tumor antigen p53 (Homo sapiens), sequence (P04637 whole entry, looked up): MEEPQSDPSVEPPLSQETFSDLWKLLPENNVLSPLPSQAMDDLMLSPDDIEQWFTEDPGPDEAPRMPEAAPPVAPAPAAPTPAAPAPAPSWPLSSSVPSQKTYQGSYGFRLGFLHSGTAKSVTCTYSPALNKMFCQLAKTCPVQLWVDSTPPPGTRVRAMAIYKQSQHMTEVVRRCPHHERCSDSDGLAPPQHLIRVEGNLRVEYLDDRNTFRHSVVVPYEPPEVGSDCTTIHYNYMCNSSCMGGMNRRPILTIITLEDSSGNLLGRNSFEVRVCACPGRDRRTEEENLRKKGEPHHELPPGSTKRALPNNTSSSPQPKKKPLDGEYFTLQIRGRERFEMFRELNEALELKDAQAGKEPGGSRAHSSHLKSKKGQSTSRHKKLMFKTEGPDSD

CC1(C)S[C@@H]2[C@H](NC(=O)[C@H](N)c3ccc(O)cc3)C(=O)N2[C@H]1C(=O)O
inactive: all assays above
